# Screening results deposited in PubChem by several laboratories.
# Only some compounds are listed: those with a hit (about 2.7% of all), similar ones and a draw of the others.
# PREPL inh: inhibits the human prolyl oligopeptidase-like enzyme; recombinant PREPL, fluorescence polarization activity-based probe; Q4J6C6; AID 2751; 0.68% of 320,000 active; inhibition, % at 5.96 µM; in the data active = inhibition above about 43%;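 note: 0% = enzyme with DMSO and 100% = wells lacking enzyme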
# ANO1 activ: activators or potentiators of mouse TMEM16A chloride channel. B-score at 10 µM. Q8BHY3. AID 623877. 0.3% of 340,000 active. HEK293 TMEM16A/YFP-H148Q/I152L, iodide quench fluorescence; hits give low values;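 active = fluorescence-ratio B-score plate-corrected deviation score at least 3 library SD below zero, with starting fluorescence score within 5 deviations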;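 note: channel opened by trigger with iodide after compound preincubation; score built on the fluorescence ratio of max minus min over baseline; more negative score means more quench and so TMEM16A activation or potentiation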
# TMEM16A inh: blocks the mouse calcium-activated chloride channel TMEM16A; 1.2% of 310,000 active; normalized B-score (activity score, 25-100; higher = stronger inhibition) at 10 µM; HEK293 TMEM16A/YFP iodide influx fluorescence, ionomycin; AID 588511;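 active = ratio plate-corrected score three or more library SD toward inhibition, starting fluorescence score within five deviations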;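 note: score derived from kinetic fluorescence span divided by baseline fluorescence per well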
# DNA FID counter: counter-screen for HCV NS3 helicase inhibitors: DNA intercalator displacement. DNA fluorescent intercalator displacement, fluorescence. 0.17% of 290,000 active. inhibition, % at 7.9 µM; in the data active = inhibition above about 37%;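 note: 0% = vehicle and 100% = reference compound; higher means more ethidium bromide displaced from hairpin DNA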
# PP1 counter: counter-screen for PP5 inhibitors: inhibitors of human PP1-alpha; purified PP1alpha, OMFP fluorescence; P62136; inhibition, % at 6.7 µM; 0.9% of 320,000 active;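 active = inhibition above the mean inhibition of all tested compounds plus 3 SD, computed separately for each screening campaign, cut at about 15% in these data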
# Target sequence (P62136 whole entry, looked up): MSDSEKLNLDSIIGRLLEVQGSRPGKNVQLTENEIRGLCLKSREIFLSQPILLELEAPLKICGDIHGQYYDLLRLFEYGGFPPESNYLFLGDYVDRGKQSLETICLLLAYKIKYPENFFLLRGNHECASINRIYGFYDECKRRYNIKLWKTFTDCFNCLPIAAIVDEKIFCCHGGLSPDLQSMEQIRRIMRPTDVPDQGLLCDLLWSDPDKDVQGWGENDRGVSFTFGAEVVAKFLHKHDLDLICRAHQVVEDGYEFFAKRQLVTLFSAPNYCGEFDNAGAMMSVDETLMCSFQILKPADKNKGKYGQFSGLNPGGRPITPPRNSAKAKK
# PP5 inh: inhibitors of human protein phosphatase 5 (PP5); purified PP5c, OMFP substrate fluorescence; inhibition, % at 6.7 µM; 0.18% of 320,000 active;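 active = inhibition above the campaign's mean inhibition across all tested compounds plus 3 SD, cut at about 9.5% in these data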;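 note: 0% = DMSO only and 100% = 100 µM cantharidin control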
# TMEM16A reconf: reconfirmed blocker of mouse TMEM16A calcium-activated chloride channel; shares compounds with TMEM16A inh; HEK293 TMEM16A/YFP-H148Q, iodide quench fluorescence; ionomycin added to raise cell calcium; inhibition, % at 10 µM; 39% of 2,300 active; AID 652189;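 active = mean duplicate percent inhibition, scaled so buffer wells are 0 and the reference blocker 100, over three buffer SD above buffer mean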
# TMEM16A Ca cntr: alters calcium mobilization in TMEM16A HEK293 cells, counter-screen; shares compounds with TMEM16A inh; TMEM16A/YFP HEK293, Fluo4 calcium mobilization; calcium response (% of ionomycin), % at 10 µM; 2% of 2,300 active; AID 652231;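 active = duplicate-averaged calcium signal over 20% of the ionomycin maximum, relative to buffer baseline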;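 note: each well's signal is peak minus trough fluorescence divided by its pre-addition baseline; 0% = buffer wells and 100% = ionomycin wells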
# Parental YFP cnt: parental YFP-HEK293 iodide quench counter-screen activity | shares compounds with TMEM16A inh | ionomycin | YFP ratio F(max-min)/F0 at 10 µM | 2,300 tested, under 10 active;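 active = yellow fluorescent protein signal ratio exceeding the buffer control mean by over 5 SD of those controls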;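 note: ratio is mean of duplicate wells from kinetic YFP trace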
# ClC-1 inh: selectivity of TMEM16A inhibitors: inhibition of rat ClC-1 chloride channel. CHO ClC-1-YFP, iodide influx fluorescence quench; iodide control reads 0, buffer control 100. AID 652236. ratio percent, % at 10 µM. shares compounds with TMEM16A inh. 2,300 tested, under 10 active;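 active = duplicate-mean ratio percent above the mean of iodide-only control wells, which defines zero, plus 5 of their SD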;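 note: higher percent means stronger block of ClC-1 iodide influx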
# * = called active by the depositor; i = inactive; . = no result given.
SMILES,PREPL inh,ANO1 activ,TMEM16A inh,DNA FID counter,PP1 counter,PP5 inh,TMEM16A reconf,TMEM16A Ca cntr,Parental YFP cnt,ClC-1 inh
Cc1cccc(N2CCN(C(=O)Cc3ccc(Br)cc3)CC2)c1C,-46.6,i,100*,-25.8,4.6,4.6,i,i,-0.997,-12.0
O=C(CCNc1ccc(F)cc1)c1ccco1,-0.9,i,100*,2.6,-1.8,-2.9,i,i,-1.05,-26.0
COc1ccccc1CCC(=O)Oc1ccccc1C#N,.,i,i,-18.4,.,.,.,.,.,.
COc1ccc(S(=O)(=O)CCC(=O)N2CCN(c3ccc(C(C)=O)cc3)CC2)cc1,8.0,i,i,-34.3,-2.0,-2.5,.,.,.,.
COc1ccc(-c2cc(C(F)(F)F)c3c(=O)n(-c4ccccc4)[nH]c3n2)cc1,-0.4,i,100*,-9.1,-0.9,-2.5,23.0%*,i,-1.16,-4.5
CCN(CC)S(=O)(=O)c1ccc2c(c1)nc(CCC(=O)Nc1ccc(N3CCOCC3)cc1)n2C,9.3,i,i,-34.2,5.5,0.6,.,.,.,.
O=C(Nc1ccc(-n2cnnn2)cc1)c1cc(S(=O)(=O)N2CCCC2)ccc1Cl,.,i,.,.,.,.,.,.,.,.
N#Cc1c(-c2ccc(F)cc2)noc1N,15.8,i,100*,1.2,-2.9,-2.0,i,i,-1.02,-13.0
CCNC(=O)C1CC(=O)N(c2ccc(Br)cc2)C1 (stereo not drawn),0.2,i,i,-0.2,-4.0,0.4,i,i,-0.966,-4.0
Cc1ccc(CNc2ccc3c(c2)OCO3)cc1,40.9,i,i,0.2,12.1,-0.6,.,.,.,.
CC1CCC/C(=N\NC(=O)c2ccncc2)C1 (stereo not drawn),11.0,i,i,-3.2,3.5,2.5,.,.,.,.
Cc1ccc(C(N)=Nc2ccccc2)cc1,-6.0,i,i,-1.8,-3.7,-0.6,.,.,.,.
CCOC(=O)c1sc(NC(=O)C2CC(=O)N(c3ccc(OC)cc3)C2)nc1C (stereo not drawn),0.0,i,i,-22.0,0.1,0.7,.,.,.,.
CC(C)CC(=O)c1c[nH]c(C(=O)NCCCN2CCOCC2)c1,-14.4,i,25*,1.7,3.0,2.6,i,i,-0.994,-9.5
COc1ccccc1C1=NOC(Cn2c(NCC3CCCO3)nc3c2c(=O)n(C)c(=O)n3C)C1 (stereo not drawn),3.6,i,i,-26.5,2.3,1.6,i,i,-1.04,-9.5
Cc1cc(C(=O)Cn2nnc(-c3ccc(Cl)cc3)n2)c(C)n1CC1CCCO1 (stereo not drawn),25.6,i,25*,-4.2,-5.7,4.3,22.0%*,i,-0.846,-12.0
O=C(/C=C/c1ccc2c(c1)OCO2)N1CCN(c2n[nH]c(=O)[nH]c2=O)CC1,15.4,i,i,-16.2,-5.0,-1.0,.,.,.,.
CCOC(=O)c1ccc(NC(=O)C2CCCN(S(=O)(=O)c3ccc(F)cc3)C2)cc1 (stereo not drawn),3.3,i,25*,-19.9,4.0,4.0,17.5%*,i,-1.11,-4.5
O=c1c2ccccc2c(C=Nc2cccc(O)c2)c(O)n1-c1ccc2c(c1)OCO2,4.2,i,25*,-3.0,2.3,0.8,i,i,-1.33,3.0
COc1cc2c(cc1OC)CN(C1CCC(C(C)(C)C)CC1)CC2 (stereo not drawn),.,i,.,.,.,.,.,.,.,.
O=[N+]([O-])c1ccc(Cl)c(CN2CCN(c3ncccn3)CC2)c1,-4.6,i,i,-7.8,-1.8,-0.7,.,.,.,.
C/C(=N\OC(=O)NC1CCCCC1)c1sc(-c2ccccc2)nc1C,4.2,i,25*,-24.0,-0.4,3.3,25.0%*,i,-1.15,-9.5
COc1ccc(/C=N/NC(=O)c2ccoc2C)cc1COc1c(C)cccc1C,-20.7,i,i,-22.8,-0.5,-1.7,i,i,-1.25,-18.0
Oc1c(C=Nc2cccnc2)sc2ccccc12,14.1,i,i,4.8,3.4,0.0,i,i,-0.999,-5.0
O=C(NCc1ccncc1)C(=O)Nc1nc(C23CC4CC(CC(C4)C2)C3)cs1,4.2,i,100*,-19.9,6.9,5.2,18.0%*,i,-1.05,-19.0
SMILES,PREPL inh,ANO1 activ,TMEM16A inh,DNA FID counter,PP1 counter,PP5 inh,TMEM16A reconf,TMEM16A Ca cntr,Parental YFP cnt,ClC-1 inh
O=c1c(C/C=C/c2ccccc2)c(O)ccn1Cc1ccc(Cl)cc1Cl,-4.0,i,100*,-4.9,7.5,-3.6,i,i,-0.782,-18.0
O=C(CCC1CCCCC1)Nc1ccccc1-c1ccccc1,4.1,i,100*,-18.2,5.4,1.6,26.5%*,i,-0.789,-5.0
O=C(CSCc1ccccc1)NCCCN1CCOCC1,4.0,i,i,4.0,1.0,-1.2,.,.,.,.
Cc1ccc(S(=O)(=O)NC2=C(N3CCN(c4ccccc4F)CC3)C(=O)c3ccccc3C2=O)cc1,29.9,i,i,2.6,-0.9,2.0,.,.,.,.
COc1ccc(N(CC(=O)NC2CCCC2)C(=O)Cn2nnc(-c3ccc(C)cc3)n2)cc1,4.2,i,25*,-30.2,4.8,-0.8,i,i,-0.928,-4.0
Cn1c(SCC(=O)N2CCN(c3ccccc3)CC2)nnc1-c1c[nH]c2ccccc12,-49.5,i,100*,-28.3,4.1,-0.3,21.0%*,i,-0.872,-7.5
CCOC(=O)C1CCN(C(=O)c2ccc(OCC(=O)Nc3cccc(C(F)(F)F)c3)c(OC)c2)CC1,40.1,i,25*,.,2.2,-0.5,28.5%*,i,-1.1,-19.0
O=C(CCNc1ccc(F)c(Cl)c1)c1ccco1,14.3,i,i,0.6,-1.0,1.2,.,.,.,.
CC(NC(=O)c1ccc(F)cc1F)C1CC2CCC1C2 (stereo not drawn),2.0,i,i,-15.7,6.1,1.6,.,.,.,.
CCOC(=O)c1ccc(NC(=O)c2cc(S(=O)(=O)N3CCOCC3)ccc2O)cc1,-1.9,i,25*,-23.1,-0.3,1.4,37.0%*,i,-0.865,-16.5
CCCN=Cc1c(CCC)[nH]n(-c2nc3ccccc3s2)c1=O,1.9,i,i,-15.0,-3.0,1.6,.,.,.,.
Cc1cccc(NC(=O)c2nc[nH]c2C(=O)N2CCN(C(=O)OC(C)(C)C)CC2)c1,4.3,i,.,.,-1.0,0.1,.,.,.,.
